Laboratory results reported in the supplement of paper PMC13380429.

Tested on: Vero E6 infected with SARS-CoV-2
Test: morphology score (similarity to uninfected cells); higher = more like uninfected cells
Details: 24 h

| SMILES | morphology score |
| --- | --- |
| CC1(C)S[C@@H]2[C@H](N3C(=O)[C@@H](c4ccccc4)NC3(C)C)C(=O)N2[C@H]1C(=O)O [hetacillin] (10 µM) | 0.138 |
| CCCN[C@@H]1CCc2c(OC)cccc2[C@@H]1C (10 µM) | 0.0456 |
| CCN(CC)Cc1cc(Nc2ccnc3cc(Cl)ccc23)ccc1O [amodiaquine] (10 µM) | 0.839 |
| O=C(CC1NCCCC1O)Cn1cnc2cc(Br)c(Cl)cc2c1=O (configuration not stated) [halofuginone] (0.833333 µM) | -0.082 |
| NC(=O)N1C(=O)/C(=C(\O)c2cccs2)c2cc(Cl)ccc21 [tenidap] (10 µM) | 0.0356 |
| CCCCCCCCCCCCCCCC[N+](C)(C)Cc1ccccc1 [benzyldimethylhexadecylammonium] (10 µM) | 0.298 |
| Oc1cc(CNC(=S)/C=C/c2cc(O)c(O)c(Br)c2)cc(O)c1O (0.833333 µM) | 0.194 |
| NCC(O)c1ccc(O)cc1 (configuration not stated) [octopamine] (10 µM) | -0.0363 |
| Cc1cc(C#N)cc(C)c1Oc1nc(Nc2ccc(C#N)cc2)nc(N)c1Br [etravirine] (10 µM) | 0.364 |
| CNC[C@H](O)[C@@H](O)[C@H](O)[C@H](O)CO [meglumine] (10 µM) | -0.00131 |
| Cc1c(S(=O)(=O)O)oc2c1C(=O)C(=O)c1c-2ccc2c1CCCC2(C)C [sodium-tanshinone-II-A-sulfonate] (10 µM) | 0.0001 |
| CC[C@H](C)[C@H](N)C1=N[C@H](C(=O)N[C@@H](CC(C)C)C(=O)N[C@H](CCC(=O)[O-])C(=O)N[C@H](C(=O)N[C@H]2CCCCNC(=O)[C@H](CC(N)=O)NC(=O)[C@@H](CC(=O)[O-])NC(=O)[C@H](Cc3cnc[nH]3)NC(=O)[C@@H](Cc3ccccc3)NC(=O)[C@H]([C@@H](C)CC)NC(=O)[C@@H](CCCN)NC2=O)[C@@H](C)CC)CS1.[Zn+2] [bacitracin-zinc] (10 µM) | -0.0221 |
